Assay outcomes (PubChem)
An excerpt weighted towards active compounds, which were near 2.9% of everything screened.
Cardio protect: protects H9c2 cardiomyocytes from peroxide injury; protection from H2O2 cell death, % at 20 µM; 360,000 compounds, 0.63% hits; H2O2 injury protection, ATPLite, 2 h;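 active means compounds giving at least 50% protection of heart cells from peroxide-induced death in the single-dose screen, raw or plate-pattern-corrected value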;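 further: 0% = DMSO wells with peroxide and 100% = DMSO wells without peroxide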
ABHD5 PLIN5 PPI: inhibitors of human ABHD5-perilipin-5 interaction | Split G. princeps luciferase complementation, luminescence, 4 h | inhibition, % at 4 µM | 360,000 compounds, 0.78% hits | AID 602281;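 active means inhibition above the mean inhibition across every tested compound plus 3 SD, cut at about 22% in these data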;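 further: 0% = DMSO only wells and the 100% control is not disclosed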
sPLA2-III inh: Inhibits HGIII-sPLA2 liposome hydrolysis, primary screen. QFRET BODIPY PC-A2 liposome hydrolysis, fluorescence. 370,000 compounds, 0.56% hits. inhibition, % at 12.2 µM. AID 743126;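 active means inhibition above mean plus 3 SD of compounds lying within the high and low control bounds, cut at about 19% in these data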;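 further: 0% = median of test compound wells and 100% = no enzyme DMSO wells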
Myeloid diff MLP: promotes myeloid progenitor differentiation; ER-HoxA9 myeloid progenitors, lysozyme-GFP differentiation, flow cytometry; calls only at 10 µM; 360,000 compounds, 1% hits;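 active means normalized GFP-positive differentiation at or above the plate's own cutoff, the solvent-only control mean plus 3 SD; inconclusive means no clear call, values can overlap the other calls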;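 further: cells exposed to compound for four days before flow analysis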
DAGLB inh: blocks human DAGLB lipase activity. Q8NCG7. HEK293T DAGLB membrane lysate, EnzChek fluorogenic substrate. inhibition, % at 5.17 µM. 340,000 compounds, 0.059% hits; in the data active means inhibition above about 34%;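 further: 0% = enzyme with vehicle and 100% = wells lacking enzyme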
Target sequence (Q8NCG7 whole entry, looked up): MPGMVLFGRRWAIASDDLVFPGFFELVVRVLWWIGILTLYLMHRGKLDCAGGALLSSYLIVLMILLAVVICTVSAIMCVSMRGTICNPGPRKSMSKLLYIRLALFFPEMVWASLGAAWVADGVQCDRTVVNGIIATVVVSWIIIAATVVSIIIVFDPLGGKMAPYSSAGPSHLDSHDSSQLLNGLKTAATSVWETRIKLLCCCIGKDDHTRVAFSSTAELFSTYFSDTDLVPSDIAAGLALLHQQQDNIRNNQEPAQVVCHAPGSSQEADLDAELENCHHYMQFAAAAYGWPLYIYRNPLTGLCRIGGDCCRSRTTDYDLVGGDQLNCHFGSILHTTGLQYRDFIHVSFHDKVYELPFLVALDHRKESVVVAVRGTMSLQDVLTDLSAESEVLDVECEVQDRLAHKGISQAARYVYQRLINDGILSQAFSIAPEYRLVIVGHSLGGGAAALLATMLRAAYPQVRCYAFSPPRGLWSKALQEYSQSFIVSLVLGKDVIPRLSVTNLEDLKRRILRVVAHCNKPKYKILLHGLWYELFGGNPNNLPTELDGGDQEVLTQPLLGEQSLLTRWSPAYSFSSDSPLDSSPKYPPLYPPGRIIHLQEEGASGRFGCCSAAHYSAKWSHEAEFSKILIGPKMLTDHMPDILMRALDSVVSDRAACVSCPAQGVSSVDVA
Rtt109 HAT inh: blocks Candida albicans Rtt109/Vps75 acetyltransferase activity; Q5AAJ8; purified Rtt109/Vps75, ThioGlo CoA-SH fluorescence, 4 h; inhibition, % at 34.9 µM; 330,000 compounds, 0.16% hits; AID 540336;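 active means inhibition of at least 50% in every replicate; inconclusive means best replicate reaches 50% inhibition but some replicates fall short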
DAGLB inh conf: DAGLB (human) inhibition, confirmation screen | AID 504445 | HEK293T DAGLB membrane lysate, EnzChek fluorogenic substrate | shares compounds with DAGLB inh | 190 compounds, 73% hits | inhibition, % at 5.17 µM;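 active means mean inhibition over triplicate wells above a set limit taken from the primary lipase screen, cut at about 34% in these data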;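 further: 0% = DAGLB with DMSO and 100% = wells lacking DAGLB enzyme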
ABHD5 PLIN5 conf: ABHD5-PLIN5 interaction inhibition, confirmed | biochemical ABHD5-PLIN5 interaction, luminescence | AID 651612 | inhibition, % at 4 µM | shares compounds with ABHD5 PLIN5 PPI | 2,200 compounds, 67% hits; in the data active means inhibition above about 23%;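 further: 0% = DMSO vehicle wells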
HNF4 counter: counter-screen for ABHD5-PLIN5 inhibitors: HNF4 split-luciferase | shares compounds with ABHD5 PLIN5 PPI | HNF4 dimerization, luminescence, biochemical | inhibition, % at 4 µM | 2,200 compounds, 77% hits | AID 651674;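 active means mean inhibition across replicate wells exceeding the computed hit threshold, cut at about 13% in these data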;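 further: light from luciferase halves that rejoin when HNF4 fusion proteins dimerize; 0% = DMSO only wells and the 100% control is not given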
Numbers without * were called inactive; i = inactive; ? = inconclusive; . = no result given.

SMILES	Cardio protect	ABHD5 PLIN5 PPI	sPLA2-III inh	Myeloid diff MLP	DAGLB inh	Rtt109 HAT inh	DAGLB inh conf	others
CCN(CC)CCNC(=O)c1cccc(NC(=O)C(=O)c2cc(Br)ccc2NC(C)=O)c1	5.7	3.6	0.7	i	0.5	9.9	.
O=C(CSc1ncnc2scc(-c3ccccc3)c12)N1CCN(c2ccccc2F)CC1	-4.7	2.1	1.4	i	-12.2	-1.3	.
Nc1nc(-c2ccccc2)c(N=Nc2ccccc2Cl)s1	-6.5	23.7*	-1.8	i	64.7*	-12.0	91.4*	ABHD5 PLIN5 conf=26.2*;HNF4 counter=16.6*
CC(=O)c1ccc(N2CCN(c3ccc(C(F)(F)F)cn3)CC2)cc1	-8.6	-2.9	0.5	i	50.3*	-15.6	70.1*
CC(CCC(C)C(C)(C)C)[C@@H]1CC[C@H]2C3C[C@H](OS(O)(=S)=S)[C@H]4C[C@H](OS(O)(=S)=S)[C@@H](OS(O)(=S)=S)C[C@]4(C)[C@H]3CC[C@]12C (some centres undefined) (tested in a mixture with another compound)	-25.9	5.3	.	i	34.8*	?	34.3*
O=c1[nH]nc(SC2CCCCC2)c(=O)[nH]1	-2.0	-7.7	10.4	i	-1.9	1.8	.
O=C(NNc1c2ccccc2nc2ccccc12)c1ccccc1O	14.4	25.8*	9.0	i	48.1*	-3.1	82.1*	ABHD5 PLIN5 conf=25.3*;HNF4 counter=18.4*
CN(C)c1ccc(N=Nc2nc3ccccc3n2C)cc1	-21.8	34.4*	32.4*	i	35.9*	13.0	58.9*	ABHD5 PLIN5 conf=26.5*;HNF4 counter=46.4*
CCOC(=O)c1cnc2c(C)cccc2c1NCCc1ccc(OC)c(OC)c1	-8.9	3.1	-13.7	i	-6.0	3.0	.
O=C(O)c1ccccc1NS(=O)(=O)c1ccc(NN=Cc2ccc(F)cc2)c([N+](=O)[O-])c1	-8.9	11.8	.	i	36.6*	-5.3	33.5
Cn1nc([N+](=O)[O-])nc1Sc1nnc(-c2ccccc2)o1	-4.4	5.8	3.4	i	1.3	-8.1	.
CC(=O)c1ccc(NC(=O)COC(=O)c2ccccc2N=Nc2ccc(N(C)C)cc2)cc1	6.3	-0.8	-3.6	i	36.2*	10.0	27.7
CC(C)c1ccc(C2CC(=O)c3cnc(N4CCc5ccccc5C4)nc3C2)cc1 (centres undefined)	-10.3	9.2	3.6	i	-3.3	2.3	.
CCCC(=O)NC(c1cccs1)c1cc([N+](=O)[O-])c2cccnc2c1O (centres undefined)	49.6	10.8	3.2	i	34.6*	3.2	19.6
Cc1cc(N(CCO)CCO)ccc1N=Nc1cc(F)ccc1F	-6.6	30.5*	6.9	i	42.7*	-0.7	45.0*	ABHD5 PLIN5 conf=22.0*;HNF4 counter=16.7*
O=C1CSC(c2ccc(F)cc2)N1c1c(F)cccc1F (centres undefined)	-1.0	-38.5	-2.5	i	-3.6	0.4	.
CCc1nnc(NS(=O)(=O)c2ccc(Nc3ccc([N+](=O)[O-])c4nonc34)cc2)s1	-5.7	-0.1	-13.7	i	35.9*	18.6	32.3
Cc1ccc(Nc2c(-c3ccc(C)o3)nc3cnccn23)cc1	-18.7	19.6	0.2	i	1.7	-4.2	.
O=C(NNc1c2ccccc2nc2ccccc12)c1ccc(O)cc1O	33.7	19.9	0.2	.	39.2*	6.6	52.9*
CN(CC(=O)Nc1ccc(OC(F)(F)F)cc1)C(=O)c1ccc(N2CCCC2=O)cc1	-14.6	1.7	3.5	i	-3.8	-0.5	.
O=S(=O)(NC1CCN(S(=O)(=O)c2ccc3c(c2)OCCO3)C1)c1c(F)cccc1F (centres undefined)	1.8	1.1	3.6	i	-1.7	4.4	.
COc1ccc(C(=O)CCC(=O)NC2=NCCS2)cc1	0.8	-13.3	-5.9	i	-1.2	-1.4	.
Cc1cc(/C=C\c2ccc3cc(N(C)C)ccc3[n+]2C)c(C)n1-c1ccccc1	-45.6	26.1*	.	?	39.0*	7.5	34.5*
Cc1ccc(NS(=O)(=O)c2cc([N+](=O)[O-])ccc2NNC(=S)Nc2cccc(Cl)c2)c(C)c1	-16.9	-28.7	.	i	44.5*	-0.4	74.2*
CCN(CC)C(=O)CSc1nnc2cc(C)c3ccccc3n12	-12.3	3.2	1.8	i	-1.7	-4.4	.
SMILES	Cardio protect	ABHD5 PLIN5 PPI	sPLA2-III inh	Myeloid diff MLP	DAGLB inh	Rtt109 HAT inh	DAGLB inh conf	others
O=C(Nc1ccccc1C(=O)N1CCCCCC1)c1cccc(S(=O)(=O)N2CCOCC2)c1	-0.1	0.7	2.6	i	-1.5	14.2	.
CC1CC(C)CN(C(=O)c2ccc3c(c2NCCO)C(=O)c2ccccc2C3=O)C1 (centres undefined)	22.1	7.7	6.6	i	44.4*	15.3	63.3*
O=C(OCc1ccccc1)c1cc(S(=O)(=O)N2CCCCC2)ccc1N1CCOCC1	-8.0	6.2	11.4	i	1.5	-2.8	.
CCS(=O)(=O)Nc1cccc(C2=NN(S(C)(=O)=O)C(c3ccccc3)C2)c1 (centres undefined)	9.3	-1.0	-10.8	i	0.9	2.3	.
CC[C@H](CCCCCC#N)CCC(=O)N(c1ccccc1)c1ccccc1	.	.	-4.0	.	.	.	.
O=C(O)COc1ccccc1/C=N/Nc1ccc(S(=O)(=O)Nc2ccc(Cl)cc2)cc1[N+](=O)[O-]	-1.2	-3.8	-38.5	i	39.7*	2.0	39.9*
O=C(NN1C(=O)/C(=C/c2ccc(O)c(O)c2)SC1=S)c1ccccc1	65.0*	6.0	-6.2	i	38.6*	-1.5	32.0
CCOC(=O)N1CCN(C(=O)CN2C(=O)NC(c3ccccc3)(c3ccccc3)C2=O)CC1	4.8	5.8	-0.6	i	0.8	-14.4	.
CC1=NN(c2ccccc2)C(=O)/C1=C\C=C1/N(C)c2ccccc2C1(C)C	-3.2	25.8*	7.7	i	40.1*	.	61.3*	ABHD5 PLIN5 conf=21.4;HNF4 counter=23.1*
Cn1c(SCC(=O)Nc2ccc(C(=O)O)cc2)nc2scc(-c3ccccc3Cl)c2c1=O	4.7	-1.3	-13.8	i	1.6	2.7	.
